The list shows a part of the results. Unmarked numbers belong to inactive results. The rule behind the calls is not given here.
Molecular target: Tyrosine-protein phosphatase non-receptor type 22 (Homo sapiens) (UniProt Q9Y2R2)
Experiment: retest of PTPN22 activators, confirmation, biochemical, DiFMUP fluorescence, single concentration (AID 1031)
Conditions: Recombinant LYP, at 2 µM, active compounds read high, zero set by plate's median compound well

Tyrosine-protein phosphatase non-receptor type 22 (Homo sapiens), sequence (Q9Y2R2 whole entry, looked up): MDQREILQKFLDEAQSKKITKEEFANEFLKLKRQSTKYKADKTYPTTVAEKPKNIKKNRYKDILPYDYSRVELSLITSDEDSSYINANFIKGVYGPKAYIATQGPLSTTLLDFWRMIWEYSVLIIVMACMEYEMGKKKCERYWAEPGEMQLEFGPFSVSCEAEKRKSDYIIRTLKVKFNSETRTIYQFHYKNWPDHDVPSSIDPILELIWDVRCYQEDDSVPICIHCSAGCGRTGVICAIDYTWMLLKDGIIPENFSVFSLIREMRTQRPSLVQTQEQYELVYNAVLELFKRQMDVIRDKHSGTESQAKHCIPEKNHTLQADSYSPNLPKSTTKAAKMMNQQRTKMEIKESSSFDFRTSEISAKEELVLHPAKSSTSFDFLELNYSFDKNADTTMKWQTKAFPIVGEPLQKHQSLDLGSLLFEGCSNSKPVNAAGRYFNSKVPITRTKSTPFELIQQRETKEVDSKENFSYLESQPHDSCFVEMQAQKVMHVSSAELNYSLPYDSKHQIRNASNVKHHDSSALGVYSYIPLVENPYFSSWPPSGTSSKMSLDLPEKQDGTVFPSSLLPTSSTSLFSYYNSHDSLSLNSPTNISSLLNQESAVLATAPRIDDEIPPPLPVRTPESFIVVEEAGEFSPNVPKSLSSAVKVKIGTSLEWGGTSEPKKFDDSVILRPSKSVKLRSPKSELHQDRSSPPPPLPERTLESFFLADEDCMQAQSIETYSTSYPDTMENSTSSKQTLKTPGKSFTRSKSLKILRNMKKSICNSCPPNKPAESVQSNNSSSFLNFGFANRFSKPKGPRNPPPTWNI

| SMILES | activation [%] |
| --- | --- |
| N#CCCn1ncc2ccccc21 | 5.5 |
| Cc1ccccc1NC(=O)c1cc(S(=O)(=O)N2CCOCC2)cs1 | -3.6 |
